# Data as given in PubChem BioAssay (EPA / NIEHS).
# Calls of active or inactive are those of the source. The calls were made as follows: active = hit-call score of the fitted dose curve at least 0.9, where 1 is the maximum; inactive = score below 0.9.
# Assay: CCTE_Harrill_HTTr_Viability_MCF7: CCTE's 6-hour Cell Viability Assessment for the High-Throughput Transcriptomics (HTTr) Platform, in MCF-7 cells cultured in DMEM + 10% fetal bovine serum, Harrill Lab (AID 2284010)
# In short: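 Propidium iodide exclusion, imaged by high-content analysis, gauged viability after a six-hour exposure across eight concentrations. Cells were MCF-7 grown in DMEM with 10% fetal bovine serum; fits run in both directions against DMSO.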
Compound,outcome,AC50
O=C(O)CCCCCCCCCCCC(=O)O,inactive,
C=CCOC(=O)CCCCCC,inactive,
Cc1ncc([N+](=O)[O-])n1CCO,inactive,
C[C@H]1C[C@@H](O)CC(C)(C)C1,inactive,
COc1cc([C@@H]2c3cc4c(cc3[C@@H](O[C@@H]3O[C@@H]5CO[C@@H](C)O[C@H]5[C@H](O)[C@H]3O)[C@H]3COC(=O)[C@H]23)OCO4)cc(OC)c1O,inactive,
O=[N+]([O-])c1cccc(Cl)c1,inactive,
CN(C)CCOc1ccc(/C(=C(/CCCl)c2ccccc2)c2ccccc2)cc1,,68.7 µM (active)
CC(C)(CO)[C@@H](O)C(=O)NCCC(=O)O,inactive,
CC1=CC[C@@]23C[C@@H]1C(C)(C)[C@@H]2CC[C@H]3C,inactive,
CC(C)(C)C1=CC(=O)C(C(C)(C)C)=CC1=O,inactive,
O=C(O)c1cccnc1C(=O)O,inactive,
CS(=O)(=O)c1ccc(C2=C(c3ccccc3)C(=O)OC2)cc1,inactive,
OCCc1ccccc1,inactive,
O=P(O)(O)O,inactive,
CC(C)NCC(O)COc1ccc(CC(N)=O)cc1 (stereo unspecified),inactive,
CC(C)(C)c1ccc(C(=O)O)cc1,inactive,
Clc1cc(Cl)c(-c2c(Cl)c(Cl)cc(Cl)c2Cl)cc1Cl,inactive,
CCCC1O[C@@H]2C[C@H]3[C@@H]4CCC5=CC(=O)C=C[C@]5(C)[C@H]4[C@@H](O)C[C@]3(C)[C@]2(C(=O)CO)O1 (stereo partly specified),inactive,
CCC1(c2ccccc2)C(=O)NCNC1=O,inactive,
C=C(C)[C@H]1CC=C(C)C(=O)C1,inactive,
Clc1ccc(C(c2ccccc2Cl)C(Cl)Cl)cc1 (stereo unspecified),inactive,
